Screening data (PubChem)
FUS suppressor: qHTS for Suppressors of FUS Proteinopathy: Primary screen using FUS-linked yeast assay; 390,000 compounds, 0.24% hits; AID 1347120, 2019; S. cerevisiae FUS-expressing, growth rescue, OD600, 24 h; Potency, µM (doses to about 76.6 µM), usual class: activators;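 note: plate controls were DMSO vehicle for no effect and reference control for full effect; nearly all actives have a fitted effect of over 55% in size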
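Toxicity suppression screen in FUS-yeast. Cells induced with 2% galactose, starting OD 0.005, treated 24hr at 30C with compounds at multiple final concentrations; growth by OD600.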
TDP43 rescue: qHTS of TDP-43 Inhibitors | AID 652104, 2013 | Potency, µM (highest dose often 46.1 µM), inactives show top-dose growth rescue (activation), hits mostly activators | 410,000 compounds, 1.8% hits | TDP-43 expressing yeast growth rescue, BacTiter-Glo, 24 h; note: % of control where 0% means no effect; nearly all actives have a fitted effect of over 50% in size
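Luminescence from BacTiter-Glo reports growth of TDP-43-expressing yeast after 24 hr at 30 deg C with compound. Cells were raffinose-pregrown to mid-log, then seeded in galactose medium at OD600=0.02.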
Mito fusion yeast: qHTS Assay for Small Molecule Inhibitors of Mitochondrial Division or Activators of Mitochondrial Fusion; 320,000 compounds, 0.23% hits; AID 485298, 2010; Potency, µM (highest dose often 46.1 µM), for the others: top-dose growth rescue (activation), actives largely listed as activators; S. cerevisiae fusion-defective mutant growth rescue, CellTiterGlo 48 h; note: % of control where 0% means no effect; nearly all actives have a fitted effect of over 45% in size
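S. cerevisiae fusion-defective temperature-sensitive mutants (e.g. fzo1-1, mgm1-5) grown 48 h at 37C in YPEG (ethanol/glycerol non-fermentable) medium with 23 nl compound per well; growth rescue read as CellTiterGlo luminescence.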
aSyn yeast inh: qHTS of alpha-syn Inhibitors. AID 652106, 2013. Yeast expressing alpha-synuclein, growth rescue, BacTiter-Glo, 24 h. Potency, µM (series often up to 46.1 µM), without a hit: at the top dose growth rescue (activation), usual class: activators. 370,000 compounds, 0.14% hits; note: % of control where 0% means no effect; nearly all actives have a fitted effect of over 65% in size
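Screening used galactose-induced yeast with toxic alpha-synuclein levels, exposed to compound for 24 hr at 30 deg C. Cell growth, read with BacTiter-Glo luminescence, gave the measured signal.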
Abeta yeast res: qHTS for compounds that reverse cellular toxicity of Amyloid beta (A-beta) peptide in yeast: Primary Screen; yeast expressing A-beta42, growth rescue, OD600, 48 h; response scale: 0% DMSO, 100% iron-clioquinol control; Potency, µM (doses to about 46.1 µM), hits mostly activators; 410,000 compounds, 0.063% hits; note: nearly all actives have a fitted effect of over 55% in size
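Growth rescue measured by 600 nm absorbance after 48 h yeast culture at 30 C with compound. Values normalized between DMSO and an equimolar ferric chloride plus clioquinol control.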
Active calls of the source: *; i = inactive; u = inconclusive; x = no result shown; ! = a repeat was not active. This is a sample that favours compounds with a hit; in the whole collection about 2.2% have one here. Calls come from the whole dose curve; as a rule, active = well fitted curve in the direction sought with a large enough effect; inconclusive = small, poorly fitted or top-dose-only effect, or another doubt; inactive = no such curve, though single readings can be large; an effect the other way counts as inactive or inconclusive. Potency is the fitted concentration of half-maximal effect.

SMILES	FUS suppressor	TDP43 rescue	Mito fusion yeast	aSyn yeast inh	Abeta yeast res
COc1ccc(N2CCN(C(=O)Cn3ncc4c3-c3cc(C)ccc3OC4)CC2)cc1	i	6%	x	x	i
CCC[C@H]1[C@H](N)CC[C@@]23CCCN2C(=O)CCC[C@@H]13	i	x	x	x	x
O=C(Nc1nccs1)C1CCN(S(=O)(=O)c2c(Cl)cccc2Cl)CC1	i	14µM*	19%	5%	u
CCOC(=O)Cn1c(=O)n(C2CCCCC2)c2nc(-c3ccc(CC)cc3)nc(C(N)=O)c21	i	19%	x	0%	i
O=S(=O)(NCCc1csc(-c2cccnc2)n1)c1cccs1	i	20%	1%	-12%	u
Cc1ccccc1N1CCN(C(=S)c2ccccc2)CC1	x	11µM*	16%	-3%	i
COC(=O)[C@]12C[C@H](CC(=O)NCCc3ccccc3OC)C(=O)N(Cc3cccc4ccccc34)C1=C[C@H](COCc1ccccc1)O[C@@H]2C	16µM*	x	x	x	x
Cc1nc(NCc2ccco2)c2c3c(sc2n1)CCC3	u	u	-5%	7%	i
NCCN(Cc1ccc(Cl)c(Cl)c1)c1ccc(Br)cn1	x	x	x	-25%	x
O=C(c1ccco1)c1cn(CCOc2ccc(F)cc2)c2ccccc12	i	18µM*	x	x	i
Cc1c(C(=O)NCc2ccccc2Cl)sc2nc[nH]c(=O)c12	i	5%	x	x	i
Cn1nc(C(=O)N2CCN(c3cccc(Cl)c3)CC2)c2c1-c1ccccc1S(=O)(=O)C2	u	22µM*	11µM*	3%	i
CCc1ccccc1NNC(=O)c1sccc1Cl	x	x	x	9%	x
Cc1cc(O)c2c(C)c(CC(=O)N3CCN(C(=O)C4COc5ccccc5O4)CC3)c(=O)oc2c1 (stereo not drawn)	28µM*	4%	4%	1%	i
COC(=O)C1CN(Cc2cn(Cc3ccc(C)cc3)nn2)CCS(=O)(=O)N1Cc1ccc(F)cc1 (stereo not drawn)	i	x	x	x	x
CCCc1c(-c2ccc(O)cc2)nn(-c2ccc(O)cc2)c1-c1ccc(O)cc1	i	u	16µM*!	-25%	i
COc1ccccc1-c1cc(-c2ccc(O)cc2)nc(N)c1C#N	i	32µM*	15%	-9%	i
CCCCOc1ccc(C(=O)Nc2cccc(C)n2)cc1	x	2.8µM*	-4%	-26%	i
Cc1cccc(N(C)c2nc3ccc(C)cc3n3nnnc23)c1	i	6%	x	x	i
Cn1nc(C(C)(C)C)cc1C(=O)N1CCCCC1c1cc(C(=O)Nc2cccc3c2CCCC3)no1 (stereo not drawn)	32µM*	7%	x	8%	i
CCCOc1ccc(CNC(=O)c2ccc3c(c2)N(Cc2ccccc2)CCS3)cc1	i	-9%	x	x	i
Cc1cc(NC(=O)c2ccccc2Cl)no1	i	2%	1%	-2%	i
Cc1ccc2c(c1)nc(SCC(O)c1ccc(Br)cc1)n2C (stereo not drawn)	i	1%	x	x	i
COc1ccccc1-c1c(C#N)c(N)nc2c1CCc1ccccc1-2	u	20µM*	u	17%	i
Cc1cc(C(F)(F)F)n(-c2nc(C(=O)Nc3cccnc3)cs2)n1	i	22µM*	10%	9%	i
c1ccc(OCCNc2ccn3nc(-c4cccs4)cc3n2)cc1	i	14µM*	x	-1%	i
COc1ccc(OC)c(CNC(=O)c2ccc(Sc3ccc(Cl)cc3)c(NC(C)=O)c2)c1	u	25%	x	x	i
O=S(=O)(Nc1ccc2cn[nH]c2c1)c1ccc(Cl)cc1	i	-1%	26%	-2%	i
Cc1cccc(NC(=O)CSc2nc(=O)n(CCN3CCOCC3)c3c2CCC3)c1	i	24%	x	x	i
Oc1sc(C=Nc2ccc(F)cc2)c2ccccc12	i	0.63µM*	-3%	0%	i
